# Source: the supplement of paper PMC6555819
# What was measured:
# Experiment in all cases: PBM binding z-score (relative to random genomic background probes); higher = stronger binding; sequences stand for … in GC…GCGATTGACAGCGTAGAATGAAGG
# [1] = system: PPARg:RXRa DBDmut IVT, anti-RXR (DBD mutation: RXRa K156A/R161A, NR concentration 270 nM, RXRa partner concentration 90 nM)
# Summary of the method: (§1)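 Custom Agilent 4×180K protein-binding microarrays carried double-stranded probes, each with a 34-nt variable region. These regions held direct-repeat seeds, single-nucleotide variants, half-site ablations and random human genomic background sequences. Ligand-free nuclear receptor dimers were incubated on the arrays for 1 h, antibodies against each partner (one per run) detected binding, and scanned fluorescence was regression-normalized. Binding z-scores take the random background probes as reference.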
# [2] = system: PPARg:RXRa IVT, anti-PPARg (NR concentration 270 nM, RXRa partner concentration 90 nM)
# Summary of the method: as §1
# [3] = system: PPARg DBDmut:RXRa IVT, anti-PPARg (DBD mutation: PPARg1 K132A/R137A, NR concentration 270 nM, RXRa partner concentration 90 nM)
# Summary of the method: as §1
# [4] = system: PPARg DBDmut IVT, anti-PPARg (DBD mutation: PPARg1 K132A/R137A, NR concentration 270 nM)
# Summary of the method: as §1
# [5] = system: PPARg homodimer (NR concentration 180 nM)
# Summary of the method: as §1
# [6] = system: PXR:RXRa (NR concentration 270 nM, RXRa partner concentration 90 nM)
# Summary of the method: as §1
# [7] = system: PXR homodimer (NR concentration 270 nM)
# Summary of the method: as §1
# [8] = system: RARa:RXR (NR concentration 270 nM, RXRa partner concentration 90 nM)
# Summary of the method: as §1
# [9] = system: RARa homodimer (NR concentration 270 nM)
# Summary of the method: as §1
# [10] = system: RARb:RXRa (NR concentration 270 nM, RXRa partner concentration 90 nM)
# Summary of the method: as §1
# [11] = system: RARb homodimer (NR concentration 270 nM)
# Summary of the method: as §1
# [12] = system: RARg:RXRa (NR concentration 270 nM, RXRa partner concentration 90 nM)
# Summary of the method: as §1
# [13] = system: RARg homodimer (NR concentration 270 nM)
# Summary of the method: as §1
# [14] = system: RXRa DBDmut IVT, anti-RXR (DBD mutation: RXRa K156A/R161A, NR concentration 90 nM)
# Summary of the method: as §1
# [15] = system: RXRa homodimer (NR concentration 180 nM)
# Summary of the method: as §1
# [16] = system: THRa:RXRa (NR concentration 90 nM, RXRa partner concentration 90 nM)
# Summary of the method: as §1
# [17] = system: THRa homodimer (NR concentration 90 nM)
# Summary of the method: as §1
# [18] = system: VDR homodimer (NR concentration 270 nM)
# Summary of the method: as §1
Sequence,PBM binding z-score [1],PBM binding z-score [2],PBM binding z-score [3],PBM binding z-score [4],PBM binding z-score [5],PBM binding z-score [6],PBM binding z-score [7],PBM binding z-score [8],PBM binding z-score [9],PBM binding z-score [10],PBM binding z-score [11],PBM binding z-score [12],PBM binding z-score [13],PBM binding z-score [14],PBM binding z-score [15],PBM binding z-score [16],PBM binding z-score [17],PBM binding z-score [18]
CGAACCAGGTCATCCAGGACAGTGAATACATTGA,5.15,5.48,1.46,0.673,2.01,2.98,3.52,3.1,1.01,3.95,3.03,4.28,4.8,2.81,3.95,4.15,2.93,2.75
TCATATAGGTAAACAGTTGAAAGTCCGTAAGTTA,4.45,3.32,1.41,0.905,1.35,1.03,0.634,1.35,1.47,0.681,0.802,0.44,0.23,1.9,0.856,0.535,0.428,0.845
TCTTGTAGATCAAGGAGGTTAAGAAAGCCTGAGT,1.66,0.772,0.58,0.0101,0.474,0.734,0.408,0.789,-0.0638,0.468,0.594,0.234,-0.0688,0.581,0.685,0.835,-0.069,0.29
CACGAAAGGTCGTGCTCAGGTGAGTATACCAAAC,1.16,1.86,0.523,0.745,1.9,3.35,0.154,4.28,-0.1,4.13,2.88,5.37,4.66,2.24,5.36,3.96,1.18,1.46
TCTAGTTGGTCACGCAGGTCACACACGACGGGTA,2.32,3.48,0.238,1.23,1.91,2.72,0.544,3.15,1.14,3.05,3.63,3.59,3.7,1.03,3.08,2.92,1.81,1.76
CCTTACGGGTCACTCCAGGTTATAGTATCGGAGT,2.7,3.52,0.75,0.31,1.56,4.94,0.228,3.64,0.304,3.8,3.16,4.38,4.25,1.55,4.67,5.23,0.63,1.7
ACTACTTGGTCAGCTGAGGTCACACACAATTCGG,2.16,2.81,0.583,1.36,4.02,5.72,1.85,4.92,0.831,3.59,4.44,4.3,4.38,1.76,4.45,5.04,5.43,3.73
CCTAGTTGGTCAGGGTCACACACGCTATAGGTAC,1.32,2.77,0.391,0.0582,2.15,3.91,1.38,4.76,1.57,3.43,3.88,4.11,3.38,1.6,4.93,3.63,2.49,2.69
ACTAGTTGGGCAGCTGAGGTCACACACAATTCGG,1.04,1.73,0.77,0.164,2.17,4.46,1.48,4.23,0.707,3.05,3.83,3.56,3.17,1.21,3.56,4.63,4.73,2.9
ATCTCTAGGTAACCAAGTTCAGGGAATGCCGAAC,3.23,2.89,0.704,1.55,0.857,2.04,1.49,0.735,0.329,1.15,1.55,0.828,0.852,0.481,0.745,1.69,0.87,2.84
CCTCGGAGGACAACAGGTGGTCAGAGCTGCCAGA,-0.455,-0.616,-2.74,-2.26,-0.317,-0.667,-0.589,-0.583,-0.066,1.04,0.83,0.693,1.32,-0.142,-0.432,0.397,-0.269,-0.187
AGAATCAGGTTATTAAGATCAGGGAATTGCGGTC,2.96,2.28,0.999,0.854,1.29,0.516,0.602,0.644,1.45,1,0.785,0.291,0.541,0.627,0.596,1.21,0.84,0.616
CCTATTAGTTGACCATCAGGGCAACCGAAGCTCG,0.536,0.814,0.556,0.943,1.44,0.0854,0.589,0.0403,1.51,1.07,1.35,0.553,0.807,0.518,0.205,1.19,0.957,0.592
TCTATTAGTTCAAGGGCAACCGACGAGTCCGTTT,2.36,1.14,0.61,1.22,1.87,2.28,2.5,1.55,1.41,3.08,2.81,2.08,2.62,2.6,1.58,1.92,1.36,3.41
AGAATGAGGTTAAGATGAGGGAAACAGAATACAT,2.68,2.39,1.61,0.526,0.984,1.35,0.581,2.22,0.74,1.95,1.16,2.21,1.62,1.17,2.38,2.61,0.911,0.657
GATACAGGGTCAGCTAGAGGCCACAGTATGGAAA,1.47,2.57,0.921,0.377,2.57,3.94,-0.253,5.22,0.785,4.2,3.61,7.06,5.21,0.909,4.27,3.39,0.56,0.844
